# An excerpt weighted towards active compounds, which were near 21% of everything screened.
# CYP2C19 activ: human CYP2C19 activators, primary screen, biochemical, luminescence; recombinant CYP2C19, luciferin-H EGE luminescence; hits give high values; 0 = fully inhibited enzyme, 1 = untreated enzyme; Cytochrome P450 2C19 (Homo sapiens), P33261; AID 1025, 2008; 96,000 tested, under 10 active; activation factor at 5 µM;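 active = activation factor of at least 2 at 5 µM in the primary screen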;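 also: 0 = wells with 2.5 mM tranylcypromine and 1 = vehicle-only wells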
# CYP2C9 inh: blockers of cytochrome P450 2C9 activity – biochemical, luminescence, ADME assay, primary screen. P11712. CYP2C9 Supersomes, luciferin-H conversion. inhibition, % at 5 µM. actives 20% (n = 96,000). AID 777, 2007;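 active = blocking of liver enzyme CYP2C9 beyond about 50% at 5 µM, limit read from the data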
# Target sequence (P11712 whole entry, looked up): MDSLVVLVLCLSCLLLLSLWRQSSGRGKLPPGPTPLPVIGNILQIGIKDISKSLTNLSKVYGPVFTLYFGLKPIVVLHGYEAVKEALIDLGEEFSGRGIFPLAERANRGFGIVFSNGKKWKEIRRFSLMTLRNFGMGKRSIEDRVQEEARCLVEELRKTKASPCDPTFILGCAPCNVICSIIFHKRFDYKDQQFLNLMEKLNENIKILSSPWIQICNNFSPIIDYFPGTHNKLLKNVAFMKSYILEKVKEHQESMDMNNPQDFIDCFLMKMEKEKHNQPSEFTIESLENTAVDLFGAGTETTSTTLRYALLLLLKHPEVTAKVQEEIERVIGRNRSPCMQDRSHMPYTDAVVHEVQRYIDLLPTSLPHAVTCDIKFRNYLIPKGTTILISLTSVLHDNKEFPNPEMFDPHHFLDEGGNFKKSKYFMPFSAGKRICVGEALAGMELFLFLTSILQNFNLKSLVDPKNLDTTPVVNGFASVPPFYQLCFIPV
# MRP1 act: H69AR viability gain despite doxorubicin, primary screen, MRP-1 activator project, H69AR cells, CellTiter-Glo; AID 799, 2007; viability rescue; actives 0.61% (n = 140,000); viability increase, % at 10 µM;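 active = viability gain under doxorubicin at or above a set limit, the compound median plus 3 SD, cut at about 4.7% in these data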;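 also: MRP-1 overexpressing cells given doxorubicin 25 µM after compound pretreatment; 18-22 h compound pretreatment then 72 h with doxorubicin before readout; 0% = doxorubicin-only wells and 100% = vehicle-treated cells without doxorubicin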
# CYP2C9 act: human CYP2C9 activators, primary screen, biochemical, luminescence. Cytochrome P450 2C9 (Homo sapiens), P11712. recombinant CYP2C9, luciferin-H conversion; hits give high values; factor 1 = untreated enzyme, 0 = blocked. activation factor at 5 µM. actives 1.4% (n = 96,000);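 active = activation factor of 2 or more for CYP2C9 at a 5 µM dose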;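 also: 0 = sulfaphenazole-blocked wells and 1 = vehicle-only wells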
# MRP reversal: reversal of MRP1-mediated doxorubicin resistance, primary screen, H69AR cells, doxorubicin co-treatment; actives 0.04% (n = 85,000); differential viability (reversal), % at 10 µM; AID 602, 2007; H69AR cells + 2 uM doxorubicin, CellTiter-Glo, 72 h;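 active = viability drop by adding the cancer drug above about 55%, with treated viability meeting a 40% cutoff, limit read from the data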;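 also: viability without doxorubicin minus viability with 2 µM doxorubicin for each compound; larger differential means the compound sensitizes cells more to doxorubicin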
# CYP2C19 inh: blockers of cytochrome P450 2C19 activity – biochemical, luminescence, ADME assay, primary screen; P33261; CYP2C19 Supersomes, luciferin-H EGE luminescence, 30 min; inhibition, % at 5 µM; actives 21% (n = 96,000); AID 778, 2007;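 active = CYP2C19 inhibition above a set limit at 5 µM in the primary screen, cut at about 50% in these data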;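 also: plate controls were negative control wells for no effect and 2.5 mM tranylcypromine positive control for full effect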
# Starred values were filed as active, the others as inactive; / = not tested or not shown.
SMILES,CYP2C19 activ,CYP2C9 inh,MRP1 act,CYP2C9 act,MRP reversal,CYP2C19 inh
Cc1ccc(Cl)cc1N1CCN(Cc2nc3ccsc3c(=O)[nH]2)CC1,0.3,22.5,-2.8,0.8,/,70.3*
C=C(C)CSc1nc(N)c(C#N)c(-c2ccc(C)cc2)c1C#N,0.9,50.0*,-4.7,0.5,-18.6,12.9
O=S(=O)(c1ccccc1)c1nc(-c2ccco2)oc1NCCCn1ccnc1,0,99.1*,-0.9,0,-11.3,100.1*
N#Cc1cccc(-n2nnnc2-c2ccccn2)c1,0.9,8.1,-0.9,0.9,6.1,8.7
CCCn1c(SCC(=O)c2cc(OC)ccc2OC)nnc1C(C)C,0.1,16.3,-0.9,0.8,-0.1,92.5*
CCOC(=O)C1CCN(C(=O)C2CC(=O)N(c3ccc(C)cc3)C2)CC1 (stereo unspecified),0.9,11.8,-1.2,0.9,-6.3,8.6
Cc1nc(NC(=O)c2ccccc2)sc1-c1csc(N)n1,0.8,54.4*,-5.5,0.5,-27.0,19.4
CCOc1ccc(OCC)c(NC(=O)C2CCCN(S(=O)(=O)c3cnc[nH]3)C2)c1 (stereo unspecified),0.6,79.2*,-1.9,0.2,-5.4,44.1
CCC(C(=O)N1CCN(c2ccccn2)CC1)n1nc(C)n2c(cc3occc32)c1=O (stereo unspecified),0.5,90.9*,-4.7,0.1,/,46.5
Cc1nc(N)sc1-c1csc(NCc2ccccc2)n1,0.7,43.3,-4.8,0.6,7.7,30.0
COc1ccccc1N1CCN(C(CNS(=O)(=O)c2cc(F)ccc2F)c2cccnc2)CC1 (stereo unspecified),/,/,-1.9,/,4.8,/
Cc1ccccc1OC(C)C(=O)NC1CCCC1 (stereo unspecified),0.3,41.6,0.0,0.6,-2.1,74.2*
C=CCN1C(=O)CSc2ccc(C(=O)N3CCC(C)CC3)cc21,0.8,-11.1,-0.8,1.1,-4.7,16.5
CC(=O)N(c1ccccc1)c1ccc([N+](=O)[O-])cc1[N+](=O)[O-],/,/,-3.0,/,/,/
CCC1CCCCN1c1nc(-c2cccc(OC)c2O)nc2ccccc12 (stereo unspecified),0.8,82.6*,-2.5,0.2,2.4,24.7
CCC1CCCCN1c1nc(-c2ccncc2)nc2ccccc12 (stereo unspecified),0,100.3*,-5.2,0,-20.2,99.3*
Cc1noc(/C=C/N(C)C)c1S(=O)(=O)N1CCCC(C(=O)NCc2ccc(F)cc2)C1 (stereo unspecified),0.5,72.8*,11.7*,0.3,7.6,45.9
COC(=O)c1c(-c2cccc(C)c2)csc1N,0.8,-13.9,-2.8,1.1,-3.1,18.5
Cn1c(CSc2nc3ccccc3s2)nnc1SCC(=O)NCc1cccnc1,/,/,-1.4,/,0.4,/
Cc1ccc(C2c3c(oc4ccccc4c3=O)C(=O)N2c2nnc(C(C)C)s2)o1 (stereo unspecified),1.1,13.1,-3.5,0.9,-1.5,-5.1
Cc1nn(-c2ccccc2)c(C)c1C(=O)OCC(=O)N1CCN(S(=O)(=O)c2ccccc2)CC1,0.7,17.1,-2.8,0.8,-5.1,33.3
O=C(CN1CCCCC1)N1c2ccccc2CCc2ccccc21,1.1,-17.3,-0.8,1.2,5.1,-7.4
CC(Nc1ccccc1)c1cc(Cl)ccc1O (stereo unspecified),/,/,-4.2,/,-3.5,/
COc1ccc(C(=O)N(c2ccc(OC)cc2)S(=O)(=O)c2cccs2)cc1,/,/,-2.2,/,/,/
O=C(c1ccc(CS(=O)(=O)c2ccc(Br)cc2)o1)N1CCCCCC1,0.2,-29.1,-0.3,1.3,7.8,80.3*
COCc1cc(C)nc(SCC(=O)Nc2ccccc2C)c1C#N,0.1,28.0,-1.4,0.7,/,94.2*
Cc1nn(CCc2n[nH]c(=S)n2C2CCCCC2)c(C)c1Br,0.5,10.0,-1.7,0.9,/,47.0
CCCCn1nc2cc(C(=O)NCc3ccccc3OC)ccc2c1OCC,0.5,56.0*,0.9,0.4,/,46.9
CC(C)n1c(-c2ccccc2)nc(=S)c2c1CCCC2,/,/,-1.1,/,/,/
